Data reported in PubChem BioAssay (NCATS).
Inconclusive results are not listed. The source made the active and inactive calls. The call rests on the fitted dose curve; in most records, active means well fitted inhibition curve with a large enough effect; inconclusive means small, poorly fitted or top-dose-only effect, or effect the other way; inactive means flat fitted curve, though single readings scatter.

Biological target: ATP-dependent 6-phosphofructokinase (Trypanosoma brucei brucei) (UniProt O15648)
Assay: qHTS Assay to Find Inhibitors of T. brucei phosphofructokinase: hit validation (AID 492961);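 further: luminescence reports ADP formed as PFK phosphorylates fructose-6-phosphate with ATP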
Conditions: T. brucei PFK, ADP-Glo luminescence; series mostly up to 51.4 µM
Outline: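 Compounds titrated; %activity normalized to 0x and 1x enzyme controls, curve-fitted. Readout: ADP-Glo luminescence after 45 min room-temperature reaction of 1.25 nM PFK, 0.1 mM ATP, 0.5 mM F6P, pH 8.0.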

ATP-dependent 6-phosphofructokinase (Trypanosoma brucei brucei), sequence (O15648 whole entry, looked up): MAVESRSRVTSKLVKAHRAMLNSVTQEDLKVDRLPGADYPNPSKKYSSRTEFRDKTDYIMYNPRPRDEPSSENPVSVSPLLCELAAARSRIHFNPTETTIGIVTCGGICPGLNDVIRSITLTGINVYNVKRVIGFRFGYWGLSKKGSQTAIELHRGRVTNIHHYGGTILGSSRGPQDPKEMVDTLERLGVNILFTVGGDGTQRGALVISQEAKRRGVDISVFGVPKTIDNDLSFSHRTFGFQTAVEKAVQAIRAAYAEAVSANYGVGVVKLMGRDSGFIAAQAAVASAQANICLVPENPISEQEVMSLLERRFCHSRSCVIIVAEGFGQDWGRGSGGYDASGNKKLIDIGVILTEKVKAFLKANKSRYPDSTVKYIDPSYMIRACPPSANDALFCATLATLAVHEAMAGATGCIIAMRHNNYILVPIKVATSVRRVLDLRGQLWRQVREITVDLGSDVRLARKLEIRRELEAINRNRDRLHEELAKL

Row | Structure (SMILES) | outcome
1 | CC1(C)O[C@@H]2C[C@@H]3[C@H]4C[C@@H](F)C5=CC(=O)C=C[C@]5(C)[C@@]4(F)[C@@H](O)C[C@]3(C)[C@]2(C(=O)CO)O1 | inactive
2 | COC(=O)C[C@](O)(CCCC(C)(C)O)C(=O)O[C@@H]1C(OC)=C[C@]23CCCN2CCc2cc4c(cc2[C@H]13)OCO4 | inactive
3 | O=c1[nH]c(=O)n(C2CCCO2)cc1F (stereo unspecified) | inactive
4 | COC(=O)C1=C(C)NC(C)=C(C(=O)OCCN2CCN(C(c3ccccc3)c3ccccc3)CC2)C1c1cccc([N+](=O)[O-])c1 (stereo unspecified) | inactive
5 | CCC1=C[C@@H]2CN(C1)Cc1c([nH]c3ccccc13)[C@@](C(=O)OC)(c1cc3c(cc1OC)N(C)[C@@H]1[C@@](O)(C(=O)OC)[C@H](OC(C)=O)[C@]4(CC)C=CCN5CC[C@]31[C@@H]54)C2 | inactive
6 | CC=CC1=C(C(=O)O)N2C(=O)[C@H](NC(=O)[C@H](N)c3ccc(O)cc3)[C@@H]2SC1 | inactive
7 | C[C@H]1C[C@@H]2[C@@H]([C@@H](O)C[C@@]3(C)[C@H]2CC[C@]3(O)C(=O)CO)[C@@]2(C)C=CC(=O)C=C12 | inactive
8 | Nc1ccc(S(=O)(=O)Nc2ncccn2)cc1 | inactive
9 | COc1cc(C(=O)NS(=O)(=O)c2ccccc2C)ccc1Cc1cn(C)c2ccc(NC(=O)OC3CCCC3)cc12 | inactive
10 | CC[C@H]1CN2CCc3cc(OC)c(OC)cc3[C@H]2C[C@@H]1C[C@@H]1NCCc2cc(OC)c(OC)cc21 | inactive
11 | CC(C)(C)NC(=O)[C@H]1CN(Cc2cccnc2)CCN1C[C@@H](O)C[C@@H](Cc1ccccc1)C(=O)N[C@H]1c2ccccc2C[C@H]1O | inactive
12 | Nc1ccn([C@@H]2CS[C@H](CO)O2)c(=O)n1 | inactive
13 | CN1c2cc(O)c(N=NC(N)=O)cc2CC1S(=O)(=O)O (stereo unspecified) | inactive
14 | COc1c(N2C[C@@H]3CCCN[C@H]3C2)c(F)cc2c(=O)c(C(=O)O)cn(C3CC3)c12 | inactive
15 | Nc1ccn([C@@H]2O[C@H](CO)[C@H](O)C2(F)F)c(=O)n1 | inactive
16 | O=C(O)CO.[NH2-].[NH2-].[Pt+2] | inactive
